# Tests used:
# [1] = target: POU1 (OCT1 POU domain) (human, UniProt P14859 260-458); assay: EMSA-SELEX-seq; no BOB1; 20 mM Tris-HCl pH 7.6, 140 mM NaCl, 10% glycerol, 0.5 mM EDTA, 0.05% Triton X-100, 0.1 mg/mL BSA, 0.1 mg/mL poly(dI-dC), 5 mM DTT, room temperature, 20 min; high values mean tight binding; conditions: protein: recombinant; dsDNA, one strand shown
# Procedure, shortened: (§1)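 Tagged POU-domain proteins were produced in E. coli BL21, purified under denaturing conditions and renatured before use. They were mixed at 30 ng with 300 ng of a PCR-amplified double-stranded random 35-nt library, with or without 28 ng coactivator protein, in 20 μL Tris–HCl pH 7.6 binding buffer, incubating 20 min at RT. Complexes cut from native 6% PAGE were eluted and PCR-amplified over four rounds, then sequenced by Illumina, with binding preference taken as the percentage of sequenced 8-mers matching a motif pattern.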
# [2] = target: T1, POU2 (OCT2 POU domain) (human, UniProt P09086 175-386); assay: as above; conditions: protein: recombinant; dsDNA, one strand shown
# T1 sequence: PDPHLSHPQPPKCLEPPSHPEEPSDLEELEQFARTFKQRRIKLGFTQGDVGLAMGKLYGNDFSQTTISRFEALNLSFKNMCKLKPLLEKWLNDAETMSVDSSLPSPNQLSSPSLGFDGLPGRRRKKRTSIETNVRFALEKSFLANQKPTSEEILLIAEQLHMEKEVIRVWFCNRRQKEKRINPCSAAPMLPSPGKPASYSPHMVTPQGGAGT
# Procedure, shortened: as §1
# [3] = target: POU1 (OCT1 POU domain);BOB1 (OBF1, OCA-B) (human;human, UniProt P14859;Q16633 260-458;1-256, |); assay: EMSA-SELEX-seq; with BOB1 (ternary complex band); 20 mM Tris-HCl pH 7.6, 140 mM NaCl, 10% glycerol, 0.5 mM EDTA, 0.05% Triton X-100, 0.1 mg/mL BSA, 0.1 mg/mL poly(dI-dC), 5 mM DTT, room temperature, 20 min; high values mean tight binding; conditions: protein: recombinant;recombinant; copies: 1;1; dsDNA, one strand shown
# Procedure, shortened: as §1
# [4] = target: T2, POU2 (OCT2 POU domain);BOB1 (OBF1, OCA-B) (human;human, UniProt P09086;Q16633 175-386;1-256, |); assay: as above; conditions: protein: recombinant;recombinant; copies: 1;1; dsDNA, one strand shown
# T2 sequence 1: T1 sequence
# T2 sequence 2: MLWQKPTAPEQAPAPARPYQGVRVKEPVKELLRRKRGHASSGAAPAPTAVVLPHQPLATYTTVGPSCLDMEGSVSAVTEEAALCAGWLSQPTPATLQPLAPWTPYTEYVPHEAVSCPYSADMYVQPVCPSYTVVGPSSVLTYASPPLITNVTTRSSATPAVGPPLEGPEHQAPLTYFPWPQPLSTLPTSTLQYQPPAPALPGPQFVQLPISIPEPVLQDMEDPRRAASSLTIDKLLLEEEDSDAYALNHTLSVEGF
# Procedure, shortened: as §1
# POU1 (OCT1 POU domain), sequence (P14859 260-458): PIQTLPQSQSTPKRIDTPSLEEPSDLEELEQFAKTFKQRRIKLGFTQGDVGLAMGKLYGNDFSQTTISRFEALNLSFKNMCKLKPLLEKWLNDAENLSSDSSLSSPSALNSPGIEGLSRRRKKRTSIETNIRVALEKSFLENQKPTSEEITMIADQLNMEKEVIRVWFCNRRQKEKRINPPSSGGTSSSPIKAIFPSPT
Sequence,binding signal [1],binding signal [2],binding signal [3],binding signal [4]
ATGGAAAC,0.0805 % of ANNNNAAN 8-mers,0.0616 % of ANNNNAAN 8-mers,0.11 % of ANNNNAAN 8-mers,0.066 % of ANNNNAAN 8-mers
AAAGGAAC,0.0435 % of ANNNNAAN 8-mers,0.0443 % of ANNNNAAN 8-mers,0.0476 % of ANNNNAAN 8-mers,0.0371 % of ANNNNAAN 8-mers
ATTTGAAG,0.0713 % of ANNNNAAN 8-mers,0.0604 % of ANNNNAAN 8-mers,0.0909 % of ANNNNAAN 8-mers,0.0545 % of ANNNNAAN 8-mers
AGCATAAT,0.269 % of ANNNNAAN 8-mers,0.277 % of ANNNNAAN 8-mers,0.0757 % of ANNNNAAN 8-mers,0.106 % of ANNNNAAN 8-mers
ATTGTAAA,0.116 % of ANNNNAAN 8-mers,0.106 % of ANNNNAAN 8-mers,0.144 % of ANNNNAAN 8-mers,0.0925 % of ANNNNAAN 8-mers
AGGTGAAG,0.04 % of ANNNNAAN 8-mers,0.0386 % of ANNNNAAN 8-mers,0.0339 % of ANNNNAAN 8-mers,0.0471 % of ANNNNAAN 8-mers
AACGTAAG,0.0301 % of ANNNNAAN 8-mers,0.0351 % of ANNNNAAN 8-mers,0.0336 % of ANNNNAAN 8-mers,0.0305 % of ANNNNAAN 8-mers
ATCTAAAC,0.0229 % of ANNNNAAN 8-mers,0.0374 % of ANNNNAAN 8-mers,0.0379 % of ANNNNAAN 8-mers,0.0495 % of ANNNNAAN 8-mers
AAATTAAA,0.328 % of ANNNNAAN 8-mers,0.349 % of ANNNNAAN 8-mers,0.213 % of ANNNNAAN 8-mers,0.217 % of ANNNNAAN 8-mers
ACGATAAG,0.0275 % of ANNNNAAN 8-mers,0.0311 % of ANNNNAAN 8-mers,0.0215 % of ANNNNAAN 8-mers,0.0314 % of ANNNNAAN 8-mers
ATACAAAA,0.144 % of ANNNNAAN 8-mers,0.0857 % of ANNNNAAN 8-mers,0.195 % of ANNNNAAN 8-mers,0.105 % of ANNNNAAN 8-mers
AAATGAAA,0.15 % of ANNNNAAN 8-mers,0.133 % of ANNNNAAN 8-mers,0.21 % of ANNNNAAN 8-mers,0.147 % of ANNNNAAN 8-mers
ATAATAAC,0.0873 % of ANNNNAAN 8-mers,0.101 % of ANNNNAAN 8-mers,0.0496 % of ANNNNAAN 8-mers,0.0603 % of ANNNNAAN 8-mers
ATGACAAT,0.0576 % of ANNNNAAN 8-mers,0.0737 % of ANNNNAAN 8-mers,0.0453 % of ANNNNAAN 8-mers,0.0471 % of ANNNNAAN 8-mers
ACCTTAAT,0.0629 % of ANNNNAAN 8-mers,0.0679 % of ANNNNAAN 8-mers,0.0418 % of ANNNNAAN 8-mers,0.0545 % of ANNNNAAN 8-mers
ACAGCAAT,0.0286 % of ANNNNAAN 8-mers,0.0288 % of ANNNNAAN 8-mers,0.0281 % of ANNNNAAN 8-mers,0.0215 % of ANNNNAAN 8-mers
AACATAAG,0.0694 % of ANNNNAAN 8-mers,0.0731 % of ANNNNAAN 8-mers,0.041 % of ANNNNAAN 8-mers,0.0396 % of ANNNNAAN 8-mers
ATTATAAT,0.94 % of ANNNNAAN 8-mers,1.04 % of ANNNNAAN 8-mers,0.163 % of ANNNNAAN 8-mers,0.207 % of ANNNNAAN 8-mers
ACTCAAAC,0.0187 % of ANNNNAAN 8-mers,0.027 % of ANNNNAAN 8-mers,0.03 % of ANNNNAAN 8-mers,0.0149 % of ANNNNAAN 8-mers
AACTAAAC,0.0225 % of ANNNNAAN 8-mers,0.0299 % of ANNNNAAN 8-mers,0.0289 % of ANNNNAAN 8-mers,0.0264 % of ANNNNAAN 8-mers
AATAAAAC,0.0751 % of ANNNNAAN 8-mers,0.0967 % of ANNNNAAN 8-mers,0.0757 % of ANNNNAAN 8-mers,0.0726 % of ANNNNAAN 8-mers
ATGAAAAT,0.373 % of ANNNNAAN 8-mers,0.304 % of ANNNNAAN 8-mers,0.619 % of ANNNNAAN 8-mers,0.518 % of ANNNNAAN 8-mers
AACGCAAG,0.016 % of ANNNNAAN 8-mers,0.0219 % of ANNNNAAN 8-mers,0.0222 % of ANNNNAAN 8-mers,0.0281 % of ANNNNAAN 8-mers
ATCTTAAC,0.0351 % of ANNNNAAN 8-mers,0.0449 % of ANNNNAAN 8-mers,0.0402 % of ANNNNAAN 8-mers,0.0512 % of ANNNNAAN 8-mers
AGCCCAAT,0.0168 % of ANNNNAAN 8-mers,0.019 % of ANNNNAAN 8-mers,0.0226 % of ANNNNAAN 8-mers,0.0231 % of ANNNNAAN 8-mers
AAGGAAAC,0.0385 % of ANNNNAAN 8-mers,0.0403 % of ANNNNAAN 8-mers,0.0511 % of ANNNNAAN 8-mers,0.038 % of ANNNNAAN 8-mers
ATCCAAAT,0.131 % of ANNNNAAN 8-mers,0.11 % of ANNNNAAN 8-mers,0.209 % of ANNNNAAN 8-mers,0.133 % of ANNNNAAN 8-mers
ACGCAAAA,0.151 % of ANNNNAAN 8-mers,0.0944 % of ANNNNAAN 8-mers,0.277 % of ANNNNAAN 8-mers,0.157 % of ANNNNAAN 8-mers
ACTACAAA,0.0214 % of ANNNNAAN 8-mers,0.0391 % of ANNNNAAN 8-mers,0.0285 % of ANNNNAAN 8-mers,0.0256 % of ANNNNAAN 8-mers
ATGCCAAC,0.0225 % of ANNNNAAN 8-mers,0.0293 % of ANNNNAAN 8-mers,0.025 % of ANNNNAAN 8-mers,0.0124 % of ANNNNAAN 8-mers
